Shown are actives, neighbours in structure and some others; about 27% of the full set was active somewhere.
CYP2C19 act: increases human CYP2C19 enzyme activity; P33261; recombinant CYP2C19, luciferin-H EGE luminescence; hits give high values; 0 = fully inhibited enzyme, 1 = untreated enzyme; activation factor at 5 µM; 96,000 tested, under 10 active;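 active = activation factor of at least 2 at 5 µM in the primary screen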
sEH inh: soluble epoxide hydrolase (human) inhibition; recombinant human sEH enzymatic activity assay; inhibition, % at 2 µM; actives 0.34% (n = 91,000); AID 707; in the data active = inhibition above about 80%
CYP2C9 inh: inhibitors of human CYP2C9; CYP2C9 Supersomes, luciferin-H conversion, luminescence; actives 20% (n = 96,000); P11712; inhibition, % at 5 µM;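 active = blocking of liver enzyme CYP2C9 beyond about 50% at 5 µM, limit read from the data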
Target sequence (P11712 whole entry, looked up): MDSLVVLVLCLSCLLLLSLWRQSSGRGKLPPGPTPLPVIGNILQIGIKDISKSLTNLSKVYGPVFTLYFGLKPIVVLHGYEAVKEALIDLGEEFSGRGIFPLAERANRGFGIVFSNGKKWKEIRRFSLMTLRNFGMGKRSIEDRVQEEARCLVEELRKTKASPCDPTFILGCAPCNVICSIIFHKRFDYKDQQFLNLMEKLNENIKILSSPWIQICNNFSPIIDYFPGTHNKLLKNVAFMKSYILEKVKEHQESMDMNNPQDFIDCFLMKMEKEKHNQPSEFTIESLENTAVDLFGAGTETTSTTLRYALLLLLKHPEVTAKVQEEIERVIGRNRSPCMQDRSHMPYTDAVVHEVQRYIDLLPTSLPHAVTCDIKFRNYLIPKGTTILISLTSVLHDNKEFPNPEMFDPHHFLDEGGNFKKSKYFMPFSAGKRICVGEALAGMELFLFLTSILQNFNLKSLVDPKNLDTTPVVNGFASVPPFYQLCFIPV
sEH activator: activators of human soluble epoxide hydrolase; P34913; purified human sEH enzymatic activity, activator screen; activation, % at 2 µM; actives 0.04% (n = 91,000); in the data active = activation above about 37%
CYP2C19 inh: blocks human cytochrome P450 2C19; P33261; CYP2C19 Supersomes, luciferin-H EGE luminescence, 30 min; inhibition, % at 5 µM; actives 21% (n = 96,000);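 active = CYP2C19 inhibition above a set limit at 5 µM in the primary screen, cut at about 50% in these data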
CYP2C9 act: activators of human CYP2C9. P11712. recombinant CYP2C9, luciferin-H conversion, luminescence; hits give high values; factor 1 = untreated enzyme, 0 = blocked. activation factor at 5 µM. actives 1.4% (n = 96,000). AID 1024;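 active = activation factor of 2 or more for CYP2C9 at a 5 µM dose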
Large screens that a line does not name were inactive.

COc1ccc(-c2csc(N(CC3CCCO3)C(=O)c3cccs3)n2)cc1 (stereo not drawn)	CYP2C9 inh 92, CYP2C19 inh 88
COc1ccc(C(=O)N(CN2CCCC2=O)c2cc(C)on2)cc1OC	none (no result: sEH inh, sEH activator)
Cc1cccc(N2C(=O)CS/C2=N\NC(=O)c2ccc(Br)cc2)c1C	none (no result: CYP2C19 act, CYP2C9 inh, CYP2C19 inh, CYP2C9 act)
CCn1c(CNc2ccccc2Cl)nnc1SCC(=O)OC1CCCCC1	CYP2C19 inh 70
CCC(=O)NCCc1cc2cc(C)c(C)cc2[nH]c1=O	none
C#CCOC(=O)CCC(=O)NCCc1ccccc1	CYP2C19 inh 67.3 (no result: sEH inh, sEH activator)
O=C(Nc1nnc(-c2ccncc2)s1)C1CCCO1 (stereo not drawn)	CYP2C19 inh 77.8
O=C(O)C(CCCCN1C(=O)C2C3C=CC(C3)C2C1=O)N1C(=O)C2C3C=CC(C3)C2C1=O (stereo not drawn)	none
c1coc(-c2nc(-c3ccncc3)no2)c1	CYP2C19 inh 87
CCOC(=O)CN1C(=O)C(Sc2n[nH]c(-c3ccccc3)n2)CCc2ccccc21 (stereo not drawn)	CYP2C9 inh 93, CYP2C19 inh 89
CC(C)(C)NC(=O)CSc1nnc(Cc2ccc3c(c2)OCO3)n1C1CCCCC1	none
CNC(=O)CSc1nnnn1CCCOC	none
COc1cc(-c2nc(Cc3ccccc3Cl)no2)cc(OC)c1OC	none
O=Cc1ccc(N2CCCCCC2)cc1	CYP2C19 inh 88.8
COc1cccc2cc(C(C)N(CCCN3CCOCC3)C(=O)Nc3ccccc3)oc12 (stereo not drawn)	none
CC(C)(C)C(=O)NC1CCN(C(=O)N2CCCC2)CC1	CYP2C19 inh 53
Cc1ccc(C)c(N2CCN(C(=O)c3cn(C)c4ccc(S(=O)(=O)N(C)C)cc4c3=O)CC2)c1	none
Cc1ccc(N2C(N)=C(C#N)C3(C(=O)N(C)c4ccccc43)C3=C2CC(C)(C)CC3=O)cc1Cl (stereo not drawn)	CYP2C9 inh 54
Cc1ccc(Cl)cc1N1CCN(Cc2nc3c(c(=O)[nH]c(=O)n3C)n2Cc2ccccc2F)CC1	none (no result: sEH inh, sEH activator)
O=C(OCc1ccccc1)N1CCOCCOCCN(C(=O)OCc2ccccc2)CCOCCOCC1	CYP2C9 inh 84
CC1=CC(C)(C)N(C(=O)CSc2ncn[nH]2)c2ccc(C)cc21	CYP2C9 inh 55.4, CYP2C19 inh 89.4
O=c1cc(CN2CCN(CCO)CC2)c2cc3c(cc2o1)CCC3	none
CCn1c(-c2cccc(Br)c2)n[nH]c1=S	CYP2C19 inh 76
O=S(=O)(c1cnccc1N1CCN(/N=C/c2ccccc2)CC1)N1CCCCC1	none
CS(=O)(=O)NCCSCc1c(F)cccc1Cl	none
O=C(CC1C(=O)N(c2ccc(F)cc2)C(=O)N1Cc1ccccn1)Nc1ccccc1 (stereo not drawn)	CYP2C19 inh 56.0
Cc1ccc(NC(=S)N/N=C/c2ccc(Cl)c([N+](=O)[O-])c2)cc1	CYP2C9 inh 56
O=C(NCC(c1cccnc1)N1CCOCC1)c1cccc(Cl)c1 (stereo not drawn)	none
CCOC(=O)SC1=N/C(=C\c2ccc(N(C)C)cc2)C(=O)S1	CYP2C9 inh 68.0
COC(=O)c1c(NC(=O)CN2CCN(C(=O)c3ccco3)CC2)c2cc(C)ccc2n1C	none
CCCCSc1nnc(CSc2nc3nc(C)cc(C)n3n2)o1	none
Cn1cnnc1SCCn1c(N2CCCCC2)nc2c1c(=O)[nH]c(=O)n2C	none
CCOc1ncccc1C(=O)NCc1ccc(OC)cc1	CYP2C9 inh 52, CYP2C19 inh 52 (no result: sEH inh, sEH activator)
COc1ccc(C(=O)c2coc3ccc(O)c(CN4CCCC4)c23)cc1	none
Cn1c(COc2ccc3ccccc3c2)nnc1SCC(=O)OC1CCCCC1	none (no result: CYP2C19 act, CYP2C9 inh, CYP2C19 inh, CYP2C9 act)
CCOC(=O)c1ccccc1NC(=O)CC1SC(=NC)N(C)C1=O (stereo not drawn)	none (no result: sEH inh, sEH activator)
Cc1ccc(-c2nc(NC(=O)c3nn(C)cc3[N+](=O)[O-])sc2C)cc1C	CYP2C9 inh 53.6
Nc1nc(N)c2sc3nc4c(cc3c2n1)CCC4	none
O=C(COC(=O)c1ccncc1)Nc1cc(Cl)ccc1Cl	CYP2C9 inh 90, CYP2C19 inh 66
Cc1ccc(NC(=O)CCSc2nc(C)cc(C)n2)cc1	none
Cn1c(=O)c2c(ncn2CC(=O)Nc2ccccc2Sc2ccccc2)n(C)c1=O	none
COC(=O)c1cccc(OC(N)=O)c1	none
O=C(CC1C(=O)N(c2ccc(Cl)cc2)C(=S)N1CCc1ccncc1)Nc1ccc(F)cc1 (stereo not drawn)	CYP2C9 inh 95.1, CYP2C19 inh 84.6
CC(=O)C1=C(O)C(=O)N(c2ccc(C)cc2)C1c1ccccn1 (stereo not drawn)	none (no result: CYP2C19 act, CYP2C9 inh, CYP2C19 inh, CYP2C9 act)
O=C(CCn1c(=O)[nH]c2ccccc2c1=O)Nc1ccccc1	CYP2C19 inh 52.9
Cc1cc(=O)[nH]c(SCc2cccc(Br)c2)n1	CYP2C9 inh 74.1
Cc1ccc(CNS(=O)(=O)/C=C/c2ccc3c(c2)OCO3)cc1	CYP2C19 inh 99 (no result: sEH inh, sEH activator)
COc1ccc(S(=O)(=O)c2ccc(O)cc2)cc1	CYP2C19 inh 71, CYP2C9 act 2.8
Cc1ccc(SCc2cc(=O)[nH]c(N3CCOCC3)n2)cc1	none
Cc1onc(-c2c(Cl)cccc2Cl)c1C(=O)NCC1CCCO1 (stereo not drawn)	none
CCC(C(=O)NCCN1CCN(C)CC1)n1c(C)c2cnn(-c3ccccc3)c(=O)c2c1C (stereo not drawn)	none (no result: sEH inh, sEH activator)
O=C(Cn1cc(C(=O)c2ccco2)c2ccccc21)NCc1ccco1	none
C=CCn1c(=O)c2c3c(sc2n2c(Nc4ccc(OC)cc4)nnc12)CCCC3	CYP2C9 inh 78.8
COC(=O)C1=C(C)N(Cc2ccco2)C(=O)C1	none
Cc1ccc(/C(O)=C2/C(=O)C(=O)N(CCN3CCOCC3)C2c2cccs2)cc1 (stereo not drawn)	none
N#Cc1ccc(-c2cccnc2)nc1SCC(=O)Nc1sc2c(c1C#N)CCC2	none (no result: sEH inh, sEH activator)
COc1ccc(CCN(Cc2nc3ccccc3c(=O)[nH]2)C(=O)c2ccco2)cc1	CYP2C9 inh 57.3
CCOC(=O)C1CCCN(CC(=O)Nc2c(C(=O)OC)[nH]c3ccccc23)C1 (stereo not drawn)	none
O=S(Cc1ccc(Br)cc1)Cc1nnc(SCc2c(Cl)cccc2Cl)n1-c1ccccc1 (stereo not drawn)	CYP2C9 inh 79.9, CYP2C19 inh 87.7
COc1ccc(OC)c(C2CC(=O)N3CN(c4ccccc4)CSC3=C2C#N)c1 (stereo not drawn)	CYP2C9 inh 60
O=C(COc1c(F)c(F)cc(F)c1F)NC(=O)NC1CCCC1	none
CC(NS(=O)(=O)c1ccc(F)cc1)C(c1cccs1)N1CCN(C)CC1 (stereo not drawn)	none (no result: CYP2C19 act, CYP2C9 inh, CYP2C19 inh, CYP2C9 act)
C=CCn1c(NC(=O)CC)c(C(=O)OCC)sc1=S	CYP2C19 inh 52
Cc1ccc(NC(=O)CN(C)S(=O)(=O)c2cccs2)cc1F	CYP2C19 inh 69
Cc1cc(=O)[nH]c(SCc2nc3ccccc3s2)n1	none (no result: sEH inh, sEH activator)
COc1ccc2c(c1OC)C(=O)OC2Nc1ncc(Br)cc1Br (stereo not drawn)	none
